From publication PMC4081100, “A DNA-binding-site landscape and regulatory network analysis for NAC transcription factors in Arabidopsis thaliana”

Assays:
Assay in all cases: universal protein binding microarray (PBM); transcription factors of Arabidopsis thaliana; high values mean tight binding
[1] = molecular target: T1, GST-ANAC092(1-176) (Arabidopsis thaliana, UniProt Q9FKA0 1-176); settings: protein: recombinant; tags: GST; chain copies: 2; dsDNA, one strand shown
T1 sequence: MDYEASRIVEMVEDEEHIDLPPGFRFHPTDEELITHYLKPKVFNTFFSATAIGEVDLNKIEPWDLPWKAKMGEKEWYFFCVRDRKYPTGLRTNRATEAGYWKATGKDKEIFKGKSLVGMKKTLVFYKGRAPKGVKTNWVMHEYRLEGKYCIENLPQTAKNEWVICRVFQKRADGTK
How it was run: (§1)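 Cells were induced to make GST-tagged NAC-domain, full-length or DNA-binding-domain proteins, and zinc acetate was added for zinc-finger proteins. These proteins were purified on glutathione–Sepharose 4B, quantified by A280 or anti-GST western blot, and applied in duplicate at 200 to 500 nM final to custom all-10-mer Agilent 4 × 180K arrays that primer extension had made double-stranded. Binding is given as the normalised enrichment score (E-score) for scored gapped and ungapped 8-mers.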

[2] = molecular target: GST-NTL6(1-168) (Arabidopsis thaliana, UniProt Q9SCK6 1-168); settings: protein: recombinant; tags: GST; chain copies: 2; dsDNA, one strand shown
GST-NTL6(1-168), sequence (Q9SCK6 1-168): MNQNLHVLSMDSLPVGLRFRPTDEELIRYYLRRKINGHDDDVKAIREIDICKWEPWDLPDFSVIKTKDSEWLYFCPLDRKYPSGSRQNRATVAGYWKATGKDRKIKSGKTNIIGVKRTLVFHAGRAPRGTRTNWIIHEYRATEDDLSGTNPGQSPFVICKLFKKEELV
How it was run: as §1

[3] = molecular target: T2, GST-ANAC019 NAC domain (Arabidopsis thaliana, UniProt Q9C932 14-162); settings: protein: recombinant; tags: GST; chain copies: 2; dsDNA, one strand shown
T2 sequence: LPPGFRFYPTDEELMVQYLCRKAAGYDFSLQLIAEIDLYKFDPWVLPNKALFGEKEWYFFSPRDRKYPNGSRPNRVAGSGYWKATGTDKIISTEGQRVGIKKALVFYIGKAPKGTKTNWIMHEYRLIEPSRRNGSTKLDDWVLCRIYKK
How it was run: as §1

[4] = molecular target: T3, GST-ANAC055(1-171) (Arabidopsis thaliana, UniProt Q9LDY8 1-171); settings: protein: recombinant; tags: GST; chain copies: 2; dsDNA, one strand shown
T3 sequence: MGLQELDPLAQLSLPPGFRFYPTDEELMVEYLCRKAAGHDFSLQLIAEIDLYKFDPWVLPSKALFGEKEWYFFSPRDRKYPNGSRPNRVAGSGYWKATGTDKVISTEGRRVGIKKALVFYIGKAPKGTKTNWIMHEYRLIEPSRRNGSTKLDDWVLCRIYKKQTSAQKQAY
How it was run: as §1

[5] = molecular target: T4, GST-ATAF1 NAC domain (Arabidopsis thaliana, UniProt Q39013 7-158); settings: protein: recombinant; tags: GST; chain copies: 2; dsDNA, one strand shown
T4 sequence: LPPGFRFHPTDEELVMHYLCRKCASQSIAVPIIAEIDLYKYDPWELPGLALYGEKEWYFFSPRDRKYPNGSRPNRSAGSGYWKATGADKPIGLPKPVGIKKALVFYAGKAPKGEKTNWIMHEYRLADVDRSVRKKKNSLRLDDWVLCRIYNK
How it was run: as §1

[6] = molecular target: T5, GST-ANAC092(1-285) full length (Arabidopsis thaliana, UniProt Q9FKA0 1-285); settings: protein: recombinant; tags: GST; chain copies: 2; dsDNA, one strand shown
T5 sequence: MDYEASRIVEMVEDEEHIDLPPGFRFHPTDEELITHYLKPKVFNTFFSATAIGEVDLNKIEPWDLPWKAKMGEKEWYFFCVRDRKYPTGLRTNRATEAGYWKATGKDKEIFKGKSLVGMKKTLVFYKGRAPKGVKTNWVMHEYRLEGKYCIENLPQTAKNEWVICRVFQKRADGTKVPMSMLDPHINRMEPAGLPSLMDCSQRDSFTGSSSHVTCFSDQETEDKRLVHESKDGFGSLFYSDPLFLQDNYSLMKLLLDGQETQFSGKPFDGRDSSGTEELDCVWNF
How it was run: as §1

[7] = molecular target: T6, GST-NAP(1-166) (Arabidopsis thaliana, UniProt O49255 1-166); settings: protein: recombinant; tags: GST; chain copies: 2; dsDNA, one strand shown
T6 sequence: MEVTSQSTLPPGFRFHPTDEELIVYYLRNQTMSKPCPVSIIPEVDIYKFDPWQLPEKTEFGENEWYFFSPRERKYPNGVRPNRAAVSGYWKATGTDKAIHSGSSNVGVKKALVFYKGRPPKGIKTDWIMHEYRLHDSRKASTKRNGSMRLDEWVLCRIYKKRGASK
How it was run: as §1

[8] = molecular target: T7, GST-NST2(1-184) (Arabidopsis thaliana, UniProt Q9M274 1-184); settings: protein: recombinant; tags: GST; chain copies: 2; dsDNA, one strand shown
T7 sequence: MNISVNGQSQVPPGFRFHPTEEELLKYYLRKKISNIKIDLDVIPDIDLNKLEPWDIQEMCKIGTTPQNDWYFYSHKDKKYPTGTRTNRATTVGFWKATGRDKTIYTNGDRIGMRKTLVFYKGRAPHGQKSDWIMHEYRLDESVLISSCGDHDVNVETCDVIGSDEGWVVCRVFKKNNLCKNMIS
How it was run: as §1

[9] = molecular target: T8, GST-NTL8 NAC domain (Arabidopsis thaliana, UniProt Q9XIN7 14-156); settings: protein: recombinant; tags: GST; chain copies: 2; dsDNA, one strand shown
T8 sequence: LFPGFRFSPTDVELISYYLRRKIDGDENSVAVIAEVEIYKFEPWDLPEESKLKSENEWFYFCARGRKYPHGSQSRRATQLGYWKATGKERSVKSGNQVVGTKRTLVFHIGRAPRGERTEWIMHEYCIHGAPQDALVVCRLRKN
How it was run: as §1

[10] = molecular target: T9, GST-SND1(1-203) (Arabidopsis thaliana, UniProt Q9LPI7 1-203); settings: protein: recombinant; tags: GST; chain copies: 2; dsDNA, one strand shown
T9 sequence: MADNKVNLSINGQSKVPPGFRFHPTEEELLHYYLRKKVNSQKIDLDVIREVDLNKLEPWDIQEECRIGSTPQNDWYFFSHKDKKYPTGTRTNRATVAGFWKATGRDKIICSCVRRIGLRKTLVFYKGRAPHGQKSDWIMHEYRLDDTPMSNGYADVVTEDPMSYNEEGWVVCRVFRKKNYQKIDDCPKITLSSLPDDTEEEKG
How it was run: as §1

[11] = molecular target: T10, GST-VND3 NAC domain (Arabidopsis thaliana, UniProt Q9FH59 12-162); settings: protein: recombinant; tags: GST; chain copies: 2; dsDNA, one strand shown
T10 sequence: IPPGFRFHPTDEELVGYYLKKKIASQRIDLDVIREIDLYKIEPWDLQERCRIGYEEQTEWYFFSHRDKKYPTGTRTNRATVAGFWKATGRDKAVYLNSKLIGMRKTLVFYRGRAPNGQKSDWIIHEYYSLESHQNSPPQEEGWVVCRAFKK
How it was run: as §1

[12] = molecular target: T11, GST-VND7 NAC domain (Arabidopsis thaliana, UniProt Q9C8W9 9-158); settings: protein: recombinant; tags: GST; chain copies: 2; dsDNA, one strand shown
T11 sequence: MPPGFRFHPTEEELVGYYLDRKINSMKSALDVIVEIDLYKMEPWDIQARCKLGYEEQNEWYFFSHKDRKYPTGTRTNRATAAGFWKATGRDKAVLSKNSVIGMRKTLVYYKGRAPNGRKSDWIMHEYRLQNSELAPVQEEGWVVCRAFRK
How it was run: as §1

[13] = molecular target: GST-WRKY1(266-371) (Arabidopsis thaliana, UniProt Q9SI37 266-371); settings: protein: recombinant; tags: GST; dsDNA, one strand shown
GST-WRKY1(266-371), sequence (Q9SI37 266-371): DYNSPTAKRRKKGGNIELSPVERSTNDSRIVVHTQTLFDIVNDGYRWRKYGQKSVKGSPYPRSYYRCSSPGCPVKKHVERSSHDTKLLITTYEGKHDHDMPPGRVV
How it was run: as §1

Row | Sequence | binding signal [1] | binding signal [2] | binding signal [3] | binding signal [4] | binding signal [5] | binding signal [6] | binding signal [7] | binding signal [8] | binding signal [9] | binding signal [10] | binding signal [11] | binding signal [12] | binding signal [13]
1 | TAACGTAA | 0.452 E-score | 0.135 E-score | 0.25 E-score | 0.254 E-score | 0.34 E-score | 0.449 E-score | 0.309 E-score | 0.402 E-score | 0.174 E-score | 0.488 E-score | 0.375 E-score | 0.413 E-score | 0.0682 E-score
2 | TTACGGAA | 0.266 E-score | 0.151 E-score | 0.455 E-score | 0.402 E-score | 0.404 E-score | 0.354 E-score | 0.413 E-score | 0.199 E-score | 0.128 E-score | 0.405 E-score | 0.442 E-score | 0.391 E-score | 0.126 E-score
3 | CACGCAAG | 0.481 E-score | 0.0685 E-score | 0.413 E-score | 0.354 E-score | 0.268 E-score | 0.484 E-score | 0.348 E-score | 0.358 E-score | 0.155 E-score | 0.404 E-score | 0.415 E-score | 0.367 E-score | 0.0865 E-score
4 | ATTACGTG | 0.457 E-score | 0.112 E-score | 0.468 E-score | 0.432 E-score | 0.372 E-score | 0.462 E-score | 0.419 E-score | 0.296 E-score | 0.146 E-score | 0.252 E-score | 0.446 E-score | 0.437 E-score | 0.127 E-score
5 | ACGTCAAA | 0.333 E-score | 0.0817 E-score | 0.262 E-score | 0.245 E-score | 0.176 E-score | 0.372 E-score | 0.194 E-score | 0.261 E-score |  | 0.361 E-score | 0.252 E-score | 0.25 E-score | 0.421 E-score
6 | ACTAAGTA | 0.177 E-score | 0.429 E-score | 0.19 E-score | 0.216 E-score | 0.192 E-score | 0.126 E-score | 0.125 E-score | 0.252 E-score | 0.116 E-score | 0.258 E-score | 0.279 E-score | 0.218 E-score | 0.0999 E-score
7 | AAATTGAC | 0.173 E-score | 0.156 E-score | 0.134 E-score | 0.213 E-score | 0.228 E-score | 0.139 E-score | 0.136 E-score | 0.194 E-score | 0.0641 E-score | 0.2 E-score | 0.228 E-score | 0.0875 E-score | 0.45 E-score
8 | ACGTAAAG | 0.402 E-score | 0.0957 E-score | 0.367 E-score | 0.317 E-score | 0.301 E-score | 0.421 E-score | 0.255 E-score | 0.319 E-score | 0.0757 E-score | 0.41 E-score | 0.359 E-score | 0.283 E-score | 0.103 E-score
9 | ATGCGTAC | 0.362 E-score | 0.0817 E-score | 0.191 E-score | 0.17 E-score | 0.229 E-score | 0.414 E-score | 0.237 E-score | 0.192 E-score |  | 0.292 E-score | 0.235 E-score | 0.21 E-score | 0.0545 E-score
10 | AAGTAAGT | 0.249 E-score | 0.412 E-score | 0.189 E-score | 0.164 E-score | 0.199 E-score | 0.259 E-score | 0.135 E-score | 0.181 E-score | 0.267 E-score | 0.282 E-score | 0.217 E-score | 0.135 E-score | 0.2 E-score
11 | ACACGACA | 0.421 E-score | 0.0953 E-score | 0.452 E-score | 0.438 E-score | 0.339 E-score | 0.417 E-score | 0.36 E-score | 0.19 E-score | 0.0912 E-score | 0.14 E-score | 0.399 E-score | 0.424 E-score | 0.0821 E-score
12 | ACGTAAAA | 0.366 E-score | 0.161 E-score | 0.336 E-score | 0.331 E-score | 0.35 E-score | 0.406 E-score | 0.326 E-score | 0.312 E-score | 0.0957 E-score | 0.436 E-score | 0.368 E-score | 0.344 E-score | 0.0914 E-score
